# Measurements taken from PubChem BioAssay (EPA / NIEHS).
# “And” between values parts separate entries of the source, which are not always exact repeats. Equal entries are not always repeated. A structure can be active in one record and inactive in another. The source made the active and inactive calls. How the source made its calls: active means hit-call score of the fitted dose curve at least 0.9, where 1 is the maximum; inactive means score below 0.9.
# Read-out: Monocyte Chemoattractant Protein-1 (MCP1), CCL2 (gene 6347)
# Test: BSK_3C_MCP1: BioMAP Diversity Plus: 3C Assay for Monocyte Chemoattractant Protein-1 (MCP1) Biomarker Activity (AID 2283017)
# Settings: primary human endothelial cells (HUVEC); actives raise or lower the signal
# Procedure: BSK_3C is a cell-based, multiplexed-readout assay that uses umbilical vein endothelium, a human vascular primary cell, with measurements taken at 24 hours after chemical dosing in a 96-well plate.BSK_3C_MCP1 is an assay component measured in the BSK_3C assay. It measures MCP-1 antibody related to regulation of gene expression using ELISA technology.Data from the assay component BSK_3C_MCP1 was analyzed into 1 assay endpoint. This assay endpoint, BSK_3C_MCP1, was analyzed with bidirectional fitting relative to DMSO as the negative control and baseline of activity. Using a type of binding reporter, gain or loss-of-signal activity can be used to understand changes in the signaling as they relate to the gene CCL2. Furthermore, this assay endpoint can be referred to as a primary readout, because this assay has produced multiple assay endpoints where this one serves a signaling function. To generalize the intended target to other relatable targets, this assay endpoint is annotated to the cytokine intended target family, where the subfamily is chemotactic factor.
# The levels of cell surface (or secreted, indicated by the prefix "s") biomarker endpoints were measured by ELISA. Overt cytotoxicity to cells in confluent adherent cultures (all systems other than the BT system) was assessed by measuring total protein levels using sulforhodamine B (SRB) staining in parallel cultures at the time of biomarker measurements, indicated as SRB endpoints. For proliferation assays for adherent cell types, individual cell types are cultured at sub-confluence and relative cell numbers quantified by SRB staining at time points optimized for each system (48 h: 3C and CASM3C systems; 72 h: BT and HDF3CGF systems; 96 h: SAg system). SRB was performed by staining cells with 0.1% SRB after fixation with 10% TCA and reading wells at 560 nm.Viability and proliferation of PBMC (T cells) was quantified by Alamar Blue reduction for the SAg and BT systems. For PBMC viability (referred to as PBMC Cytotoxicity within the assay endpoint names), cells were plated (75,000/well in a 96-well plate) and then chemical samples added for 1 h before addition of activators, SEB and TSST-1 (20 ng/mL final concentration each). Cells were incubated for 90 h. Then, Alamar Blue (20 uL/well) (Invitrogen, Cat DAL1100) was added for 6 h, and the plates were read with a fluorescence microplate reader at 546/580 nm (excitation/emission). For PBMC proliferation, cells were plated and activated as above but incubated for only 16 h prior to addition of Alamar Blue. Plates were read after 6 h.
Compound,outcome,AC50
CC(C)COP(=O)(OCC(C)C)OCC(C)C,inactive,–
O=C(CCl)c1ccccc1,–,7.4 µM (active)
Oc1cc(Cl)ccc1Cl,inactive,–
CCCCCCCCCCCC#N,–,36.2 µM (active)
Cc1ccc(OP(=O)(Oc2ccc(C)cc2)Oc2ccc(C)cc2)cc1 (tested in a mixture with another compound),–,20 µM (active)
O=[N+]([O-])O,inactive,–
COC(C)(C)CCC[C@H](C)C/C=C/C(C)=C/C(=O)OC(C)C,–,36.9 µM (active)
CNC(=O)Oc1cc(C)c(SC)c(C)c1,inactive,–
COc1ccc(CO)cc1,inactive,–
O=[N+]([O-])C=Cc1ccccc1,–,7.71 µM (active)
C=CC(=O)OCC(CC)CCCC (centres undefined),–,20 µM (active)
O=C1C(Cl)=C(Cl)C(=O)C(Cl)=C1Cl,–,12.4 µM (active)
Oc1ccc(C2(c3ccc(O)cc3)c3ccccc3-c3ccccc32)cc1,–,13.2 µM (active) and 12 µM (active)
Clc1ccc(-c2ccccc2)cc1,inactive,–
O=c1[nH]c(Cl)c(Cl)cc1Cl,inactive,–
CC(C)(C)C(=O)CCl,inactive,–
O=c1c2ccccc2c(=O)c2c1cc(Cl)c1[nH]c3c([nH]c12)c(Cl)cc1c(=O)c2ccccc2c(=O)c13,inactive,–
Nc1ccc(-c2ccc(N)c(N)c2)cc1N,inactive,–
c1ccc(Nc2ccc3ccccc3c2)cc1,–,26 µM (active)

Compound,outcome,AC50
CCCC[N+](CCCC)(CCCC)CCCC,inactive,–
CC(C)CCCCCCCOC(=O)c1ccccc1C(=O)OCCCCCCCC(C)C,inactive,–
CCCOC(=O)c1ccccc1C(=O)OCCC,–,20 µM (active)
O=P1(NCCCl)OCCCN1CCCl (centres undefined),inactive,–
O=[N+]([O-])c1ccc(Cl)cc1,inactive,–
N#CCCCCC#N,inactive,–
COCC(=O)N(c1c(C)cccc1C)N1CCOC1=O,inactive,–
[Cd+2].[Cl-].[Cl-],inactive,–
CC(C)(c1cc(Cl)c(O)c(Cl)c1)c1cc(Cl)c(O)c(Cl)c1,–,12.3 µM (active)
CCc1cc(C)cc(CC)c1-c1c(OC(=O)C(C)(C)C)n2n(c1=O)CCOCC2,inactive,–
CC1(C)[C@H](C(=O)O[C@H](C#N)c2cccc(Oc3ccccc3)c2)[C@@H]1C=C(Br)Br,inactive,–
CCC(C)c1cc([N+](=O)[O-])cc([N+](=O)[O-])c1OC(=O)C=C(C)C (centres undefined),–,12.8 µM (active)
CC(C)(C)C(O)C(Oc1ccc(-c2ccccc2)cc1)n1cncn1 (centres undefined),–,32.1 µM (active)
O=S(=O)(c1ccccc1)c1ccccc1,inactive,–
O=C1C=CC(=O)C=C1,inactive,20 µM (active)
O=C(O)CCCc1ccc(N(CCCl)CCCl)cc1,–,20 µM (active) and 28.2 µM (active)
CC(C)CCCCCCCOP(=O)(Oc1ccccc1)Oc1ccccc1,–,10.7 µM (active)
CC(=O)/C=C/c1ccccc1,inactive,–
C=CCN(CC=C)C(=O)C(Cl)Cl,inactive,–
